“And” between values parts separate entries of the source, which are not always exact repeats. Equal entries are not always repeated. In all, about 5,500 compounds went through this assay and about 2,000 (36%) were called active. Roughly 18% stayed inconclusive and do not appear here. No stated cut-off is given here; in the data, active means normalized growth mostly below about 0.91 (no sharp cut-off); inconclusive means no clear call, values can overlap the other calls; inactive means mostly above about 0.92. The list shows a part of the results.
Test: chemical genetic growth profiling, strain panel (AID 1159580);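 further: tested at 20 µM; growth read once vehicle control cultures reached saturation at 30 °C; 1 = growth at the plate median or of vehicle wells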
Conditions: S. cerevisiae deletion strains, growth OD

Measured: normalized growth

Cn1c(=O)c2[nH]c(C3CCCC3)nc2n(C)c1=O
inactive: locus YAL013W, strain DEP1, stronger effect = lower value 1.01 | locus YAL021C, strain ccr4, stronger effect = lower value 0.989 | locus YAL026C, strain drs2, stronger effect = lower value 0.997 | locus YAL030W, strain snc1, stronger effect = lower value 0.99 | locus YAL040C, strain CLN3, stronger effect = lower value 0.977 | locus YBL061C, strain skt5, stronger effect = lower value 0.996 | locus YBR009C, strain hhf1, stronger effect = lower value 0.99 | locus YBR021W, strain FUR4, stronger effect = lower value 1.02 | locus YBR023C, strain chs3, stronger effect = lower value 0.996 | locus YBR171W, strain sec66, stronger effect = lower value 1.01 | locus YBR229C, strain ROT2, stronger effect = lower value 1.01 | locus YBR231C, strain swc5, stronger effect = lower value 0.997 | locus YBR279W, strain paf1, stronger effect = lower value 0.992 | locus YCL011C, strain gbp2, stronger effect = lower value 0.999 | locus YCL016C, strain dcc1, stronger effect = lower value 0.992 | locus YCL029C, strain bik1, stronger effect = lower value 0.994 | locus YCL061C, strain MRC1 (second series), stronger effect = lower value 0.985 | locus YCL061C, strain MRC1, stronger effect = lower value 0.993 | locus YCL069W, strain vba3, stronger effect = lower value 0.992 | locus YCR088W, strain abp1, stronger effect = lower value 1 | locus YDL005C, strain med2, stronger effect = lower value 0.982 | locus YDL035C, strain GPR1, stronger effect = lower value 1.01 | locus YDL040C, strain nat1, stronger effect = lower value 0.998 | locus YDL074C, strain BRE1, stronger effect = lower value 1.03 | locus YDL101C, strain DUN1, stronger effect = lower value 1.02 | locus YDL134C, strain PPH21, stronger effect = lower value 1.01 | locus YDL185W, strain tfp1, stronger effect = lower value 1.01 | locus YDL192W, strain arf1, stronger effect = lower value 1 | locus YDR001C, strain nth1, stronger effect = lower value 1 | locus YDR069C, strain doa4, stronger effect = lower value 0.979 | locus YDR101C, strain arx1, stronger effect = lower value 0.985 | locus YDR137W, strain rgp1, stronger effect = lower value 1 | locus YDR150W, strain NUM1, stronger effect = lower value 1.02 and 0.999 | locus YDR159W, strain sac3, stronger effect = lower value 0.989 | locus YDR162C, strain NBP2, stronger effect = lower value 1.02 | locus YDR195W, strain ref2 0.944 | locus YDR297W, strain sur2, stronger effect = lower value 0.991 | locus YDR318W, strain mcm21, stronger effect = lower value 0.986 | locus YDR334W, strain swr1, stronger effect = lower value 0.997 | locus YDR335W, strain msn5, stronger effect = lower value 0.995 | locus YDR363W, strain ESC2, stronger effect = lower value 1.03 | locus YDR388W, stronger effect = lower value 0.995 | locus YDR392W, strain spt3, stronger effect = lower value 0.85 | locus YDR502C, strain sam2, stronger effect = lower value 1.01 | locus YEL003W, strain gim4, stronger effect = lower value 1 | locus YEL037C, strain rad23, stronger effect = lower value 1 | locus YEL061C, strain CIN8 (second series), stronger effect = lower value 1.01 | locus YEL061C, strain CIN8, stronger effect = lower value 1.01 | locus YER002W, strain NOP16, stronger effect = lower value 0.944 | locus YER015W, strain faa2, stronger effect = lower value 0.994 | locus YER016W, strain bim1, stronger effect = lower value 0.99 | locus YER110C, stronger effect = lower value 0.991 | locus YER111C, strain swi4, stronger effect = lower value 0.998 | locus YER155C, strain BEM2 (second series), stronger effect = lower value 0.961 | locus YER155C, strain BEM2, stronger effect = lower value 1.01 | locus YER167W, strain BCK2, stronger effect = lower value 1.01 | locus YFR010W, strain ubp6, stronger effect = lower value 1 | locus YGL078C, strain dbp3, stronger effect = lower value 1 | locus YGL086W, strain mad1, stronger effect = lower value 0.997 | locus YGL167C, strain pmr1, stronger effect = lower value 0.984 | locus YGL173C, strain kem1, stronger effect = lower value 0.997 | locus YGL227W, strain vid30, stronger effect = lower value 0.991 | locus YGL240W, strain doc1, stronger effect = lower value 0.981 | locus YGL248W, strain PDE1, stronger effect = lower value 1.02 | locus YGL253W, strain hxk2, stronger effect = lower value 1.01 | locus YGR078C, strain PAC10, stronger effect = lower value 1.01 | locus YGR135W, strain pre9, stronger effect = lower value 0.982 | locus YGR229C, strain SMI1, stronger effect = lower value 1.02 and 1.04 | locus YGR252W, strain gcn5, stronger effect = lower value 0.904 | locus YHR013C, strain ard1, stronger effect = lower value 0.953 | locus YHR027C, strain rpn1, stronger effect = lower value 0.991 | locus YHR030C, strain SLT2, stronger effect = lower value 1.01 and 0.978 | locus YHR079C, strain IRE1 (second series), stronger effect = lower value 0.994 | locus YHR079C, strain IRE1, stronger effect = lower value 0.991 | locus YHR094C, strain hxt1, stronger effect = lower value 1 | locus YHR129C, strain ARP1, stronger effect = lower value 1.01 | locus YHR142W, strain chs7, stronger effect = lower value 1 | locus YHR200W, strain rpn10, stronger effect = lower value 1.01 | locus YIL066C, strain RNR3, stronger effect = lower value 1 | locus YIL073C, strain SPO22, stronger effect = lower value 1 | locus YIL125W, strain kgd1, stronger effect = lower value 0.995 | locus YIR030C, strain dcg1, stronger effect = lower value 1 | locus YJL092W, strain hpr5, stronger effect = lower value 1.01 | locus YJL095W, strain BCK1 (second series), stronger effect = lower value 0.992 | locus YJL095W, strain BCK1, stronger effect = lower value 1 and 0.974 | locus YJL115W, strain asf1, stronger effect = lower value 0.987 | locus YJL129C, strain trk1, stronger effect = lower value 0.974 | locus YJL134W, strain LCB3, stronger effect = lower value 1.01 | locus YJL154C, strain vps35, stronger effect = lower value 0.995 | locus YJL164C, strain tpk1, stronger effect = lower value 0.987 | locus YJL166W, strain qcr8, stronger effect = lower value 0.984 | locus YJL168C, strain set2, stronger effect = lower value 1 | locus YJL187C, strain SWE1 (second series), stronger effect = lower value 1.01 | locus YJL187C, strain SWE1, stronger effect = lower value 0.99 | locus YJR043C, strain POL32, stronger effect = lower value 0.992 | locus YJR066W, strain TOR1, stronger effect = lower value 0.96

Reference: PubChem BioAssay AID1159580 (chemical genetic matrix, 2015)
